Among the data in PubChem BioAssay AID623888 (Vanderbilt Specialized Chemistry Center, 2012) are % glutamate max and glutamate EC50 fold shift values, retold here.

The structures appear in SMILES notation.

The target in the experiment is Metabotropic glutamate receptor 3 (Rattus norvegicus) (UniProt P31422). In words: PubChem AID 623888. The following applies: HEK/GIRK rat mGlu3, thallium flux fluorescence, Schild, at 10 µM; % glutamate max: glutamate max response with compound, stronger effect = lower value; glutamate EC50 fold shift: stronger effect = higher value.
Sequence of Metabotropic glutamate receptor 3 (Rattus norvegicus) (P31422 whole entry, looked up): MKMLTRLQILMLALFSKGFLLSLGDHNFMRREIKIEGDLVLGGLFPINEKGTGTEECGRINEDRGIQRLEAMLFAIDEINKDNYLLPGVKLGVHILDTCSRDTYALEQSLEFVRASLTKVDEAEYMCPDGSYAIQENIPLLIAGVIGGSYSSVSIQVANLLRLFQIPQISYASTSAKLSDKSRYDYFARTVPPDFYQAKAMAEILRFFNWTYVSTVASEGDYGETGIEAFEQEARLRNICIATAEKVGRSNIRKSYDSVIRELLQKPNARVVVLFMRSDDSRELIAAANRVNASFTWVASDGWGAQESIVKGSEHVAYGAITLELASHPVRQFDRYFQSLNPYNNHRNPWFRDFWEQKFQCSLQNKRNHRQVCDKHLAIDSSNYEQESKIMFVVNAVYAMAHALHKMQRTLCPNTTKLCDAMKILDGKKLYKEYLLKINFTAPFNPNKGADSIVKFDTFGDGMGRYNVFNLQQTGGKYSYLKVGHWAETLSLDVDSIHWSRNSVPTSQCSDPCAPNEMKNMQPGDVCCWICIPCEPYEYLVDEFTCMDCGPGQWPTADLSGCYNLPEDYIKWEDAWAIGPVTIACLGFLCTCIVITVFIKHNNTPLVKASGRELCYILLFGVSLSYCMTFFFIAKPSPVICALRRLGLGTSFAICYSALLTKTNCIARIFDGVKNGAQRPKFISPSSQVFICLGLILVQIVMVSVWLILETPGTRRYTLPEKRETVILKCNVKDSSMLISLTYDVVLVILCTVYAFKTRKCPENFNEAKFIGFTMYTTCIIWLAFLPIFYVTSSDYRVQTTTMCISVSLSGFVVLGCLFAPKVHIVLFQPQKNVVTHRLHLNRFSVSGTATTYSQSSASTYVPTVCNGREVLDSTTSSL

As to `COc1ccc(C#Cc2ccc(C(=O)N3CCC[C@@H](CO)C3)cc2)cc1`, the % glutamate max was found to be 24.5% and the glutamate EC50 fold shift worked out at 8.96.
